# In PubChem BioAssay (Tox21):
# Results filed as inconclusive are left out. A number with no mark means an inactive call. Active and inactive are the calls of the source. Calls follow the shape of the dose curve; as a rule, active = well fitted cell-killing curve with a large enough effect in the repeat runs; inconclusive = weak or mixed curves, or effect the other way; inactive = flat fitted curve, though single readings scatter.
# Assay: qHTS assay to identify small molecule agonists of the sonic hedgehog signaling (Shh) pathway - cell viability counter screen (AID 1259366); also: nearly all actives have a fitted effect of over 50% in size
# Conditions: NIH/3T3 Gli1-Luc viability, CellTiter-Fluor, 24 h; series mostly up to 92.4 µM; viability change, negative = cytotoxic: at the top concentration
# From the text: National Center for Advancing Translational Sciences [NCATS]
# NIH Chemical Genomics Center [NCGC]
# U.S. Environmental Protection Agency [EPA]
# National Institutes of Environmental Health Sciences [NIEHS]
# National Toxicology Program [NTP]
# U.S. Food and Drug Administration [FDA]
# The sonic hedgehog (Shh) pathway is essential for normal embryonic development. Dysregulation of the Shh pathway can cause severe developmental defects in organs. Therefore chemicals that interfere with the pathway are potential developmental toxicants. A cell line designated 3T3Gli1-Luc (DMB/OARSA/CFSAN/FDA, Laurel, MD), a NIH/3T3 derived clone containing stably integrated Gli1-Luc reporter is used to detect chemical interference of the Shh pathway, by changes in the expression of the firefly Luc gene under the control of the Gli1 transcriptional response element. This cell line was used to screen Tox21 libraries for identifying and prioritizing the potential developmental toxicants that interfere Shh pathway. The cytotoxicity of the compounds was tested in parallel by measuring the cell viability using CellTiter-Fluor assay system (Promega, Madison, WI) in the same wells.
# Tox21 Assay Protocol Summary:
# 3T3 Gli1-Luc cells were dispensed at 2,000 per well in 5uL of culture medium into white solid bottom 1536-well plates (Greiner Bio-One, Monroe, NC) using a Multidrop Combi (Thermo Scientific, Waltham, MA) dispenser. The assay plates were incubated at 37 C and 5% CO2 for 4hr, and then 23nL of compounds dissolved in DMSO and positive control were transferred using a Pintool station (Wako, San Diego, CA). The assay plates were incubated at 37C and 5% CO2 for 24hr. For viability read, after 23hr of compound treatment, 1uL of CellTiter-Fluor reagent (Promega Corporation, Madison, WI) was added to each well of the assay plates using Flying Reagent Dispenser (FRD, Aurora Discovery, San Diego, CA) and incubated the assay plates at 37C for 1hr. The fluorescence signal was quantified using a ViewLux plate reader (Perkin Elmer, Shelton, CT).
# % is scaled to controls: 0 for no effect and ±100 for the full control effect; potency is read from the fitted curve at half-maximal effect.
SMILES,"viability change, negative = cytotoxic",Potency
CC(C)c1ccc2c(C(C)C)cc(C(C)C)c(S(=O)(=O)O)c2c1,0.845%,–
CCCCCCCCCO,5.44%,–
N[C@H]1C(O)O[C@H](CO)[C@H](O)[C@@H]1O (stereo not given in full),10.6%,–
CC(C)CCCC(C)CCO (stereo not given),1.44%,–
CCCCCCCCCC(=O)OCC,5.92%,–
CC(O)C1CCCCC1 (stereo not given),9.57%,–
CCCC(=O)OCC,2.08%,–
O=C1Nc2cc(Cl)ccc2Oc2ccccc21,8.28% [at 42.5 µM],–
C[Si](C)O[Si](C)(C)O[Si](C)(C)O[Si](C)C,-3.24%,–
CCN1CCC[C@H]1CNC(=O)c1c(OC)ccc(Br)c1OC,-5.67% [at 42.5 µM],–
CC1=CC(=O)/C(=C(/C)O)C(=O)O1,12%,–
N#Cc1c(F)cccc1F,-3.52%,–
Cc1cccc(C(C)(C)C)c1O,1.39%,–
C=CC[N+]1([C@H]2C[C@H]3[C@@H]4CC[C@H]5C[C@H](OC(C)=O)[C@@H](N6CCCCC6)C[C@]5(C)[C@H]4CC[C@]3(C)[C@H]2OC(=O)CC)CCCCC1,-0.945% [at 42.5 µM],–
NC1CCN(c2nc3c(cc2F)c(=O)c(C(=O)O)cn3-c2ccc(F)cc2F)C1 (stereo not given),-12.8% [at 42.5 µM],–
NC[C@H]1O[C@H](O[C@H]2[C@H](O)[C@@H](O[C@H]3O[C@H](CO)[C@@H](O)[C@H](N)[C@H]3O)[C@H](N)C[C@@H]2N)[C@H](O)[C@@H](O)[C@@H]1O,-24.3% [at 8.39 µM],–
CCCCCC/C=C/C=O,9.96%,–
O=c1c2ccccc2nnn1CCl,-3.86%,–
CC[C@H](C)[C@@H](C(=O)O)n1sc2ccccc2c1=O,-13.6%,–
CC(C)(C)c1ccc(OCC2CO2)cc1 (stereo not given),-18.2%,–

SMILES,"viability change, negative = cytotoxic",Potency
CC(C)(Oc1ccc(Cl)cc1)C(=O)OCCCOC(=O)C(C)(C)Oc1ccc(Cl)cc1,4.05% [at 42.5 µM],–
c1ccc(CNCc2ccccc2)cc1,0.115%,–
CCCC[C@H]1CN(CC2CCOCC2)C(=O)OC12CCN(C1(C)CCN(C(=O)c3c(C)ncnc3C)CC1)CC2,-1.08%,–
COCCCCCCCCOCCC[Si](C)(O[Si](C)(C)C)O[Si](C)(C)C,20.7%,–
Cc1ccc(C(=O)C(C)CN2CCCCC2)cc1 (stereo not given),0.708% [at 42.5 µM],–
CCCCCOC(=O)COc1cc(N2C(=O)C3=C(CCCC3)C2=O)c(F)cc1Cl,-4.18%,–
S=C(S)NCCNC(=S)S,-0.972%,–
CC(C)(C)c1cc(CO)cc(C(C)(C)C)c1O,-20.9%,–
O=C(O)Cn1c(C(=O)Nc2nc(-c3ccccc3Cl)cs2)cc2ccccc21,5.45% [at 42.5 µM],–
CC(=O)/C=C/C1C(C)=CCCC1(C)C (stereo not given),1.74%,–
COc1ccc2[nH]c(S(=O)Cc3ncc(C)c(OC)c3C)nc2n1 (stereo not given),-0.988% [at 42.5 µM],–
Cc1ccccn1,2.52%,–
NC(N)=N/N=C/c1c(Cl)cccc1Cl,–,11.9 µM (active)
CCCCOC(O)CC (stereo not given),-0.274%,–
CCCCC(CC)(CO)CO,3.45%,–
O=C1[C@H](CC[C@H](O)c2ccc(F)cc2)[C@@H](c2ccc(O)cc2)N1c1ccc(F)cc1,-15.2% [at 42.5 µM],–
CN1CCC[C@@H]1c1cccnc1,1.9% [at 42.5 µM],–
Cc1cc(O)ccc1N,–,27.4 µM (active)
CCCCOC(=O)c1ccccc1C(=O)OCC(CC)CCCC (stereo not given),1.24%,–
SC1CCCC1,0.253%,–
